Results reported in PubChem BioAssay AID1159580 (chemical genetic matrix, 2015).
Hit rate of the full screen: of about 5,500 compounds, about 2,000 (36%) were called active. Inconclusive results (about 18%) are left out. Rule as the data show it: active = normalized growth mostly below about 0.91 (no sharp cut-off); inconclusive = no clear call, values can overlap the other calls; inactive = mostly above about 0.92. The list shows a part of the results.

Assay: chemical genetic growth profiling, strain panel (AID 1159580);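 also: tested at 20 µM; growth read once vehicle control cultures reached saturation at 30 °C; 1 = growth at the plate median or of vehicle wells; lower values mean less growth of the strain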
Details: growth OD
[1] = S. cerevisiae deletion strains, locus YBR021W, strain FUR4, active compounds read low
[2] = S. cerevisiae deletion strains, locus YBR229C, strain ROT2, active compounds read low
[3] = S. cerevisiae deletion strains, locus YCL029C, strain bik1, active compounds read low
[4] = S. cerevisiae deletion strains, locus YDL035C, strain GPR1, active compounds read low
[5] = S. cerevisiae deletion strains, locus YDL074C, strain BRE1, active compounds read low
[6] = S. cerevisiae deletion strains, locus YDL101C, strain DUN1, active compounds read low
[7] = S. cerevisiae deletion strains, locus YDL185W, strain tfp1, active compounds read low
[8] = S. cerevisiae deletion strains, locus YDL192W, strain arf1, active compounds read low
[9] = S. cerevisiae deletion strains, locus YDR101C, strain arx1, active compounds read low
[10] = S. cerevisiae deletion strains, locus YDR162C, strain NBP2, active compounds read low
[11] = S. cerevisiae deletion strains, locus YDR318W, strain mcm21, active compounds read low
[12] = S. cerevisiae deletion strains, locus YDR388W, active compounds read low
[13] = S. cerevisiae deletion strains, locus YDR502C, strain sam2, active compounds read low
[14] = S. cerevisiae deletion strains, locus YEL061C, strain CIN8, active compounds read low
[15] = S. cerevisiae deletion strains, locus YER110C, active compounds read low
[16] = S. cerevisiae deletion strains, locus YER155C, strain BEM2, active compounds read low
[17] = S. cerevisiae deletion strains, locus YER167W, strain BCK2, active compounds read low
[18] = S. cerevisiae deletion strains, locus YGL078C, strain dbp3, active compounds read low
[19] = S. cerevisiae deletion strains, locus YGL086W, strain mad1, active compounds read low
[20] = S. cerevisiae deletion strains, locus YGL248W, strain PDE1, active compounds read low
[21] = S. cerevisiae deletion strains, locus YGR135W, strain pre9, active compounds read low
[22] = S. cerevisiae deletion strains, locus YGR252W, strain gcn5, active compounds read low
[23] = S. cerevisiae deletion strains, locus YHR030C, strain SLT2, active compounds read low
[24] = S. cerevisiae deletion strains, locus YHR079C, strain IRE1 (second series), active compounds read low
[25] = S. cerevisiae deletion strains, locus YHR094C, strain hxt1, active compounds read low
[26] = S. cerevisiae deletion strains, locus YHR129C, strain ARP1, active compounds read low
[27] = S. cerevisiae deletion strains, locus YHR200W, strain rpn10, active compounds read low
[28] = S. cerevisiae deletion strains, locus YIL066C, strain RNR3, active compounds read low
[29] = S. cerevisiae deletion strains, locus YIL073C, strain SPO22, active compounds read low
[30] = S. cerevisiae deletion strains, locus YIL125W, strain kgd1, active compounds read low
[31] = S. cerevisiae deletion strains, locus YIR030C, strain dcg1, active compounds read low
[32] = S. cerevisiae deletion strains, locus YJL095W, strain BCK1, active compounds read low
[33] = S. cerevisiae deletion strains, locus YJL134W, strain LCB3, active compounds read low
[34] = S. cerevisiae deletion strains, locus YJL168C, strain set2, active compounds read low
[35] = S. cerevisiae deletion strains, locus YJL187C, strain SWE1 (second series), active compounds read low
[36] = S. cerevisiae deletion strains, locus YJR043C, strain POL32, active compounds read low
[37] = S. cerevisiae deletion strains, locus YKL009W, strain mrt4, active compounds read low
[38] = S. cerevisiae deletion strains, locus YKL068W, active compounds read low
[39] = S. cerevisiae deletion strains, locus YKL085W, strain MDH1 (second series), active compounds read low
[40] = S. cerevisiae deletion strains, locus YKL085W, strain MDH1, active compounds read low
[41] = S. cerevisiae deletion strains, locus YKL190W, strain CNB1, active compounds read low
[42] = S. cerevisiae deletion strains, locus YKR001C, strain vps1, active compounds read low
[43] = S. cerevisiae deletion strains, locus YLR039C, strain RIC1, active compounds read low
[44] = S. cerevisiae deletion strains, locus YLR058C, strain SHM2, active compounds read low
[45] = S. cerevisiae deletion strains, locus YLR102C, strain apc9, active compounds read low
[46] = S. cerevisiae deletion strains, locus YLR262C, strain YPT6, active compounds read low
[47] = S. cerevisiae deletion strains, locus YLR268W, strain sec22, active compounds read low
[48] = S. cerevisiae deletion strains, locus YLR330W, strain CHS5, active compounds read low
[49] = S. cerevisiae deletion strains, locus YLR342W, strain FKS1 (second series), active compounds read low
[50] = S. cerevisiae deletion strains, locus YLR371W, strain rom2, active compounds read low
[51] = S. cerevisiae deletion strains, locus YLR418C, strain cdc73, active compounds read low
[52] = S. cerevisiae deletion strains, locus YML016C, strain PPZ1, active compounds read low
[53] = S. cerevisiae deletion strains, locus YML032C, strain rad52, active compounds read low
[54] = S. cerevisiae deletion strains, locus YML124C, strain tub3, active compounds read low
[55] = S. cerevisiae deletion strains, locus YMR078C, strain ctf18, active compounds read low
[56] = S. cerevisiae deletion strains, locus YMR223W, strain ubp8, active compounds read low
[57] = S. cerevisiae deletion strains, locus YMR307W, strain GAS1, active compounds read low
[58] = S. cerevisiae deletion strains, locus YNL067W, strain RPL9B, active compounds read low
[59] = S. cerevisiae deletion strains, locus YNL153C, strain GIM3, active compounds read low
[60] = S. cerevisiae deletion strains, locus YNL233W, strain BNI4, active compounds read low
[61] = S. cerevisiae deletion strains, locus YNL250W, strain rad50, active compounds read low
[62] = S. cerevisiae deletion strains, locus YNL271C, strain bni1, active compounds read low
[63] = S. cerevisiae deletion strains, locus YNL298W, strain CLA4, active compounds read low
[64] = S. cerevisiae deletion strains, locus YNL307C, strain MCK1, active compounds read low
[65] = S. cerevisiae deletion strains, locus YNR052C, strain pop2, active compounds read low
[66] = S. cerevisiae deletion strains, locus YOL012C, strain htz1
[67] = S. cerevisiae deletion strains, locus YOL147C, strain pex11, active compounds read low
[68] = S. cerevisiae deletion strains, locus YOR061W, strain CKA2, active compounds read low
[69] = S. cerevisiae deletion strains, locus YOR069W, strain VPS5, active compounds read low
[70] = S. cerevisiae deletion strains, locus YOR136W, strain idh2, active compounds read low
[71] = S. cerevisiae deletion strains, locus YOR144C, strain elg1, active compounds read low
[72] = S. cerevisiae deletion strains, locus YOR184W, strain ser1, active compounds read low
[73] = S. cerevisiae deletion strains, locus YOR316C, strain cot1, active compounds read low
[74] = S. cerevisiae deletion strains, locus YPR119W, strain clb2, active compounds read low
[75] = S. cerevisiae deletion strains, locus YPR141C, strain kar3, active compounds read low
[76] = S. cerevisiae deletion strains, locus YPR163C, strain tif3, active compounds read low
[77] = S. cerevisiae deletion strains, locus YPR167C, strain met16, active compounds read low
[78] = S. cerevisiae deletion strains, strain wtn01, active compounds read low

Measured: normalized growth

COc1ccccc1-c1cc(=O)c2c(OC)cccc2o1
inactive: [1] 0.99 | [2] 0.973 | [3] 1 | [4] 0.953 | [5] 0.923 | [6] 0.966 | [7] 0.987 | [9] 0.987 | [10] 0.95 | [11] 0.935 | [12] 0.985 | [13] 0.944 | [14] 0.977 | [15] 0.977 | [16] 1.01 | [17] 0.996 | [18] 0.983 | [19] 0.99 | [20] 0.942 | S. cerevisiae deletion strains, locus YGR078C, strain PAC10, active compounds read low 0.938 | [21] 0.915 | [22] 0.776 | [23] 0.991 | [24] 0.979 | [25] 0.996 | [26] 0.967 | [27] 0.98 | [28] 0.961 | [29] 0.931 | [30] 1.01 | [31] 0.969 | [33] 0.988 | [34] 0.971 | [35] 0.954 | [36] 0.999 | S. cerevisiae deletion strains, locus YJR075W, strain HOC1, active compounds read low 0.987 | [37] 0.968 | [38] 0.993 | [39] 0.982 | [40] 0.982 | [41] 0.972 | [42] 0.916 | [43] 0.872 | [44] 0.96 | [45] 0.988 | [46] 0.815 | [47] 0.98 | [48] 0.976 | [49] 0.894 | [50] 0.979 | [52] 0.983 | [53] 0.951 | [54] 0.983 | [55] 0.969 | [56] 0.916 | S. cerevisiae deletion strains, locus YMR263W, strain SAP30, active compounds read low 0.958 | [57] 0.72 | [58] 0.982 | [59] 0.974 | [60] 0.922 | [61] 0.999 | [62] 0.969 | [63] 0.965 | S. cerevisiae deletion strains, locus YNL322C, strain KRE1, active compounds read low 0.978 | [65] 0.958 | S. cerevisiae deletion strains, locus YOL006C, strain TOP1, active compounds read low 0.762 | [66] 1.44 | [67] 0.975 | [68] 0.972 | [69] 0.982 | [70] 1 | [71] 0.996 | [73] 0.992 | S. cerevisiae deletion strains, locus YPL241C, strain CIN2, active compounds read low 0.974 | [74] 0.982 | [75] 0.987 | [76] 0.964 | [77] 0.969 | [78] 1 | S. cerevisiae strains, strain wild type, active compounds read low 0.975
active: [8] 0.892 | [32] 0.773 | [51] 0.77 | [64] 0.88 | [72] 0.837

COc1ccccc1-c1cc(=O)c2cccc(OC)c2o1
inactive: [2] 0.972 | [3] 0.987 | [4] 0.894 | [5] 0.824 | [6] 0.909 | [7] 0.986 | [9] 0.928 | [10] 0.857 | [12] 0.97 | [15] 1.01 | [16] 0.93 | [18] 0.991 | [24] 0.993 | [25] 1 | [27] 0.939 | [29] 0.875 | [30] 0.989 | [31] 0.977 | [33] 0.974 | [34] 0.977 | [35] 0.885 | [36] 0.864 | [37] 0.978 | [38] 0.998 | [39] 0.977 | [40] 0.977 | [41] 0.938 | [43] 0.84 | [44] 0.911 | [45] 1.01 | [46] 0.855 | [47] 0.924 | [52] 0.956 | [53] 0.92 | [54] 0.972 | [55] 0.986 | [57] 0.843 | [58] 0.896 | [59] 0.903 | [61] 0.997 | [62] 0.983 | [63] 0.963 | [65] 0.964 | [66] 1.7 | [68] 0.976 | [69] 0.951 | [70] 0.992 | [71] 0.967 | [73] 0.991 | S. cerevisiae deletion strains, locus YPL055C, strain LGE1, active compounds read low 0.826 | [74] 1 | [75] 1 | [76] 0.924 | [77] 0.964 | [78] 0.918
active: [1] 0.795 | S. cerevisiae deletion strains, locus YDL134C, strain PPH21, active compounds read low 0.865 | [8] 0.867 | [11] 0.915 | [13] 0.906 | [14] 0.902 | [17] 0.899 | [19] 0.908 | [20] 0.865 | [21] 0.869 | S. cerevisiae deletion strains, locus YGR229C, strain SMI1, active compounds read low 0.617 | [22] 0.714 | [23] 0.753 | [26] 0.882 | [28] 0.814 | [32] 0.562 | [42] 0.855 | [48] 0.798 | [49] 0.732 | [50] 0.839 | [51] 0.642 | [56] 0.886 | [60] 0.795 | [64] 0.758 | [67] 0.924 | [72] 0.758
